Data published in PubChem BioAssay (EPA / NIEHS).
Records with an inconclusive call do not appear. Activity calls are given as the source filed them. Rule for the calls, unless noted: active = hit-call score of the fitted dose curve at least 0.9, where 1 is the maximum; inconclusive = response in the unintended direction; inactive = score below 0.9.

How the values were obtained:
[1] = biological target: Bile acid receptor (Homo sapiens) (UniProt Q96RI1); assay: OT_FXR_FXRSRC1_0480: Odyssey Thera (OT) 8-hour HEK293T Protein-Complementation Assay for Farnesoid X receptor/SRC-1 Co-activator (AID 2283383)
Chain of Bile acid receptor (Homo sapiens) (Q96RI1 whole entry, looked up, the tested form may be a part): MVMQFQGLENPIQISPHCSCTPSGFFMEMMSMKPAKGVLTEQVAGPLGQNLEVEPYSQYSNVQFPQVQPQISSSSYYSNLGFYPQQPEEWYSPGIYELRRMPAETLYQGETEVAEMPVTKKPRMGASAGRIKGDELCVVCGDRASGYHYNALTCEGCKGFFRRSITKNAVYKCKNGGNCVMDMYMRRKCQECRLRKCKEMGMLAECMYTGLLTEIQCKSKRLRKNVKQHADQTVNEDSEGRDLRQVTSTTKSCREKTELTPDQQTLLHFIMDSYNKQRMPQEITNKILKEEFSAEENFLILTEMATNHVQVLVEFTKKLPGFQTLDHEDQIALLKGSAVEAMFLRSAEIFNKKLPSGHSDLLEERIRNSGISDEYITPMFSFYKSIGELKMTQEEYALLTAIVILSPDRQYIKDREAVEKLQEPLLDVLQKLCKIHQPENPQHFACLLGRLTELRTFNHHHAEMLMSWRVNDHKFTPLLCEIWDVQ
Summary of the method: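 Co-activator recruitment to FXR was measured in living HEK293T cells, where interaction of the two fused partners restored an active fluorescent reporter. Signal gain after 8 h treatment was referenced to DMSO.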

[2] = biological target: Bile acid receptor (Homo sapiens) (UniProt Q96RI1); assay: OT_FXR_FXRSRC1_1440: Odyssey Thera (OT) 24-hour HEK293T Protein-Complementation Assay for Farnesoid X receptor/SRC-1 Co-activator (AID 2283384)
Summary of the method: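 Cell-based binding reporter: interaction of FXR with SRC-1 brings reporter fragments together, giving a fluorescence signal read 24 h after dosing of HEK293T cells.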

[3] = biological target: Retinoic acid receptor RXR-alpha (Homo sapiens) (UniProt P19793); assay: OT_NURR1_NURR1RXRa_0480: Odyssey Thera (OT) 8-hour HEK293T Protein Complementation Assay for Nurr1/retinoid X receptor (RXR) (AID 2283385)
Chain of Retinoic acid receptor RXR-alpha (Homo sapiens) (P19793 whole entry, looked up, the tested form may be a part): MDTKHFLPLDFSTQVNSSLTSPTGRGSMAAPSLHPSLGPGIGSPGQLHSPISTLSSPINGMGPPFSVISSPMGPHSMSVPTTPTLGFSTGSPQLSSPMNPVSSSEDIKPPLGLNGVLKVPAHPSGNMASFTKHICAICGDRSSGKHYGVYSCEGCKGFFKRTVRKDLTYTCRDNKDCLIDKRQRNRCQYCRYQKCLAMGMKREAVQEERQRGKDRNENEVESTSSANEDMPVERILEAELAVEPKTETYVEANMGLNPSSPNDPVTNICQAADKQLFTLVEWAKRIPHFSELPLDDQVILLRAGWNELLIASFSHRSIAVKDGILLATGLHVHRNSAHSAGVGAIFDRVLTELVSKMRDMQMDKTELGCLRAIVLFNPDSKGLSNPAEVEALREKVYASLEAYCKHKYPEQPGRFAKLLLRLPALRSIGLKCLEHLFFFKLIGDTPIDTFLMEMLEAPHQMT
Summary of the method: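 Compounds are applied to HEK293T cells carrying Nurr1 and RXRα linked to reporter fragments. After 8 h, fluorescence intensity reports heterodimer formation, with DMSO as baseline.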

[4] = biological target: Peroxisome proliferator-activated receptor gamma (Homo sapiens) (UniProt P37231); assay: OT_PPARg_PPARgSRC1_0480: Odyssey Thera (OT) 8-hour Protein-Complementation Assay for Peroxisome Proliferator-activated Receptor Gamma / SRC-1 Co-activator (AID 2283387)
Chain of Peroxisome proliferator-activated receptor gamma (Homo sapiens) (P37231 whole entry, looked up, the tested form may be a part): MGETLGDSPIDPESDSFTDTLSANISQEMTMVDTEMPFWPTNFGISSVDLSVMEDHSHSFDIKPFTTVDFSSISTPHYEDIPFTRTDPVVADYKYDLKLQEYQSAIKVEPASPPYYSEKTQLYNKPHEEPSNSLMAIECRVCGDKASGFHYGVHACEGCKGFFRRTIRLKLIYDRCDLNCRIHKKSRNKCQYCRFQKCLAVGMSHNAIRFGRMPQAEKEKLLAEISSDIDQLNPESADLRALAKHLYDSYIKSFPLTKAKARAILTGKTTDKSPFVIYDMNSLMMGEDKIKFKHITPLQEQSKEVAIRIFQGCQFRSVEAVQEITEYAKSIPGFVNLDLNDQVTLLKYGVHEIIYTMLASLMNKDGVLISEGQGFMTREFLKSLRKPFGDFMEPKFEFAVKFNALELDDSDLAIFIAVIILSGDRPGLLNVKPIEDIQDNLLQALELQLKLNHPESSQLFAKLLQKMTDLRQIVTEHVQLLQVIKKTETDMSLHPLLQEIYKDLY
Summary of the method: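 Split-YFP (IFP1/IFP2) PPARg/SRC-1 reporter, HEK293T, 37 °C, 5% CO2; 8 h compound; formaldehyde fix + Draq5; high-content imaging, N/C ratio, ≥350 cells/image, positive direction vs DMSO.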

[5] = biological target: Peroxisome proliferator-activated receptor gamma (Homo sapiens) (UniProt P37231); assay: OT_PPARg_PPARgSRC1_1440: Odyssey Thera (OT) 24-hour Protein-Complementation Assay for Peroxisome Proliferator-activated Receptor Gamma/ SRC-1 Co-activator (AID 2283388)
Summary of the method: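 HEK293T transiently transfected with PPARg/SRC-1 split-Venus YFP fusions 48 h before dosing, then treated 24 h at 37C. Fixed cells imaged; nuclear/cytoplasmic 488 nm fluorescence ratio, gain of signal versus DMSO.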

[6] = biological target: Retinoic acid receptor RXR-alpha (Homo sapiens) (UniProt P19793); assay: OT_NURR1_NURR1RXRa_1440: Odyssey Thera (OT) 24-hour HEK293T Protein Complementation Assay for Nurr1/retinoid X receptor (RXR) (AID 2283386)
Summary of the method: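 Measured as fluorescence from a reconstituted split reporter, this 24 h HEK293T complementation assay scores compound-induced gain of Nurr1/RXRα association relative to DMSO.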

[7] = CEETOX_H295R_11DCORT: CeeTox H295R High-throughput Steroidogenesis Assay for 11-Deoxycortisol (11DCORT) (AID 2283432; active = hit-call score of the fitted dose curve at least 0.9, where 1 is the maximum; inactive = score below 0.9); conditions: actives raise or lower the signal
Summary of the method: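 Steroidogenesis in human H295R cells: 48 h chemical exposure after forskolin priming, 11-deoxycortisol measured by LC-MS/MS.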

[8] = CEETOX_H295R_OHPREG: CeeTox H295R High-throughput Steroidogenesis Assay for OH-Pregnenolone (OHPREG) (AID 2283434; active = hit-call score of the fitted dose curve at least 0.9, where 1 is the maximum; inactive = score below 0.9); conditions: actives raise or lower the signal
Summary of the method: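 Human adrenal H295R cells were prestimulated 48 h with 10 uM forskolin, then exposed 48 h to chemical in 0.1% DMSO. Medium 17alpha-hydroxypregnenolone was quantified by HPLC-MS/MS after MTBE extraction; bidirectional fitting versus DMSO baseline.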

[9] = CEETOX_H295R_OHPROG: CeeTox H295R High-throughput Steroidogenesis Assay for OH-Progesterone (OHPROG) (AID 2283435; active = hit-call score of the fitted dose curve at least 0.9, where 1 is the maximum; inactive = score below 0.9;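 for AC50: 17alpha-hydroxyprogesterone secreted into medium measured by HPLC-MS/MS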); conditions: actives raise or lower the signal
Summary of the method: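 Secreted 17alpha-hydroxyprogesterone is read by tandem MS from media of forskolin-primed H295R cells dosed with chemical for 48 h. Activity is fitted in both directions against DMSO baseline; cytotoxic concentrations are re-tested diluted.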

[10] = CEETOX_H295R_CORTIC: CeeTox H295R High-throughput Steroidogenesis Assay for Corticosterone (CORTIC) (AID 2283437; active = hit-call score of the fitted dose curve at least 0.9, where 1 is the maximum; inactive = score below 0.9;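 note: corticosterone secreted into medium quantified by mass spectrometry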); conditions: actives raise or lower the signal
Summary of the method: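 H295R cells were prestimulated 48 h with 10 uM forskolin, then exposed 48 h to test chemical in 0.1% DMSO. Medium corticosterone was MTBE-extracted and quantified by HPLC-MS/MS; bidirectional fit versus DMSO baseline.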

[11] = CEETOX_H295R_CORTISOL: CeeTox H295R High-throughput Steroidogenesis Assay for Cortisol (AID 2283438; active = hit-call score of the fitted dose curve at least 0.9, where 1 is the maximum; inactive = score below 0.9;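 note: cortisol secreted into medium quantified by LC-MS/MS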); conditions: actives raise or lower the signal
Summary of the method: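 Human adrenocortical H295R cells (passage ≤10) received test chemicals for 48 h after forskolin priming. Secreted cortisol was measured by LC-MS/MS.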

[12] = CEETOX_H295R_DOC: CeeTox H295R High-throughput Steroidogenesis Assay for DOC (AID 2283439; active = hit-call score of the fitted dose curve at least 0.9, where 1 is the maximum; inactive = score below 0.9); conditions: actives raise or lower the signal
Summary of the method: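 Secreted DOC was quantified from H295R media by HPLC-MS/MS after 48 h chemical exposure following 48 h forskolin (10 uM) prestimulation. Values were fitted in both directions relative to DMSO, the negative control and baseline.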

[13] = CEETOX_H295R_PROG: CeeTox H295R High-throughput Steroidogenesis Assay for Progesterone (PROG) (AID 2283442; active = hit-call score of the fitted dose curve at least 0.9, where 1 is the maximum; inactive = score below 0.9;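 for AC50: human H295R adrenal cells primed with 10 µM forskolin before dosing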); conditions: actives raise or lower the signal
Summary of the method: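 H295R adrenal cells prestimulated 48 h with 10 uM forskolin, then exposed 48 h to test chemical in 0.1% DMSO. Progesterone in medium quantified by HPLC-MS/MS after MTBE extraction; viability checked by MTT in same wells.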

[14] = biological target: Estrogen receptor (Homo sapiens) (UniProt P03372); assay: OT_ERa_GFPERaERE_0120: Odyssey Thera (OT) 2-hour HeLa Transcription Induction Assay for Estrogen Receptor (AID 2283382)
Chain of Estrogen receptor (Homo sapiens) (P03372 whole entry, looked up): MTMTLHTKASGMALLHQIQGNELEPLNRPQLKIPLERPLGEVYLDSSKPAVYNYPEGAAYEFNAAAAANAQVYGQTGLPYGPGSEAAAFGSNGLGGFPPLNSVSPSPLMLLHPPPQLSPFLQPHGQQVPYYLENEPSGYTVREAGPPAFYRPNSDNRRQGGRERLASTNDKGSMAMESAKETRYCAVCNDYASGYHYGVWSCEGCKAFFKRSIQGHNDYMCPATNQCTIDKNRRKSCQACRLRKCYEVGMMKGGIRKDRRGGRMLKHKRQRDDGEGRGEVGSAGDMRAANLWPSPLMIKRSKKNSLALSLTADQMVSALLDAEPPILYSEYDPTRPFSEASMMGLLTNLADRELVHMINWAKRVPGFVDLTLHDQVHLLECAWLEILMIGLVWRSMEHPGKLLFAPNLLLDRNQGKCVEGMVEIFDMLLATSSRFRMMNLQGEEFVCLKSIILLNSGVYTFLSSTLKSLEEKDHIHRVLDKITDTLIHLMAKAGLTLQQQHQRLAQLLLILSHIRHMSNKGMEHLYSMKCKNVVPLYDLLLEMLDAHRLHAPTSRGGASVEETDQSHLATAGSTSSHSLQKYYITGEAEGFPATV
Summary of the method: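 Measures ESR1 pathway reporter gain-of-signal in HeLa cells after a 2-hour treatment, detected as fluorescent protein induction by microscopy, DMSO as baseline.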

[15] = CEETOX_H295R_ANDR: CeeTox H295R High-throughput Steroidogenesis Assay for Androstenedione (ANDR) (AID 2283436; active = hit-call score of the fitted dose curve at least 0.9, where 1 is the maximum; inactive = score below 0.9); conditions: actives raise or lower the signal
Summary of the method: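 H295R human adrenal cells (passages ≤10) were exposed to test chemicals for 48 h; androstenedione in medium was MTBE-extracted and quantified by HPLC-MS/MS against a 7-point standard curve. Bidirectional fitting used DMSO as baseline.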

Measured: AC50

C=C(C)C(=O)OCCOC1CC2CC1C1C=CCC21 (stereo unspecified)
active: [1] 72.3 µM
inactive: [2] | [3] | [4] | [5]

CCCCCCCCCC(=O)OC
inactive: [1] | [2] | [6] | [4] | [5]

CCCCCCCCN1CCCC1=O
active: [1] 50 µM
not listed: [14] | [15]
inactive: all other assays above

CCCCCCCCCCCC(=O)OCC(O)CO (stereo unspecified)
inactive: [14] | [3] | [6] | [4] | [5]

O=C(CC(=O)c1ccccc1)c1ccccc1
active: [6] 81.5 µM
inactive: [1] | [2] | [3] | [4] | [5]

O=[N+]([O-])c1ccc(O)cc1C(F)(F)F
active: [2] 77.1 µM | [6] 86.8 µM
inactive: [1] | [4] | [5]

O=C(Nc1ccc2c(O)c(N=Nc3ccc(N=Nc4ccc(S(=O)(=O)O)cc4)cc3)c(S(=O)(=O)O)cc2c1)c1ccccc1
inactive: [14] | [3] | [6] | [4] | [5]

CSCCC=O
inactive: [1] | [2] | [3] | [4] | [5]

CCc1cc(C(C)(C)C)c(O)c(C(C)(C)C)c1
active: [1] 33.6 µM | [3] 83.8 µM | [6] 86.2 µM
not listed: [14] | [15]
inactive: all other assays above

CCOC(=O)[C@@H](C)Oc1ccc(Oc2nc3ccc(Cl)cc3o2)cc1
active: [1] 24 µM | [2] 50 µM | [9] 10.1 µM | [12] 22.8 µM | [13] 25.7 µM
not listed: [14]
inactive: all other assays above
